15 compounds from PubChem BioAssay (NCATS) can be followed below.

Assay [1] has as its system NIH3T3. Put plainly: Cytotoxic Profiling of Annotated Libraries Using Quantitative High-Throughput Screening (AID 1296008). Further: nearly all actives have a fitted effect of over 60% in size. The following applies: Five cell lines viability, CellTiter-Glo ATP luminescence, 48-72 h; max response: stronger effect = lower value. Put shortly: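 Compounds were pin-transferred onto cells and incubated 48 or 72 hr at 37 degree Celsius, 95% humidity. CellTiter-Glo was added, plates sat 10 min at room temperature, then ATP-coupled luminescence was imaged as the viability read-out.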
(In ATP-based viability assays light output follows the ATP content of the culture.)

For assay [2], the system named is MCC-13. The assay is described as follows: qHTS assay to identify novel small-molecules to repurpose for Merkel cell carcinoma treatment (AID 1296009). Further: nearly all actives have a fitted effect of over 60% in size. The following applies: MCC and control cell lines, CellTiter-Glo viability, 72 h; series mostly up to 46 µM. The method in brief: (§1)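 Cells exposed to NPC (8-point) and MIPE (11-point) compound dilutions for 72 hr at 37 degree celsius; viability read by CellTiter-Glo luminescence, normalized to no-cell and DMSO in-plate controls.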

The subject of assay [3] is MCC-26. The description is as above. The conditions noted are these: MCC and control cell lines, CellTiter-Glo viability, 72 h; series mostly up to 46 µM. The method in brief: as §1
Assay [4] deals with MKL-1. Described as above. The conditions noted are these: MCC and control cell lines, CellTiter-Glo viability, 72 h; series mostly up to 46 µM. Put shortly: as §1
Assay [5] concerns MKL-2. Described as above. The following applies: MCC and control cell lines, CellTiter-Glo viability, 72 h; series mostly up to 46 µM. The method in brief:
as §1

Assay [6] concerns UISO. The description is as above. The following applies: MCC and control cell lines, CellTiter-Glo viability, 72 h; series mostly up to 46 µM. The method in brief: as §1
In assay [7] the test system is WaGa. The description is as above. The conditions noted are these: MCC and control cell lines, CellTiter-Glo viability, 72 h; series mostly up to 46 µM. The method in brief:
as §1

In assay [8] the test system is C33A. The assay is described as follows: Primary qHTS to identify gynecologic anti-cancer compounds using libraries of approved drugs and bioactive compounds (AID 1345084). Further: nearly all actives have a fitted effect of over 55% in size. The following applies: Gynecologic cancer cell panel viability, ATPlite luminescence, 48 h; series mostly up to 57.5 µM. Put shortly:
(§2)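 48 h compound exposure at 37 C, 5% CO2; five-point qHTS. ATPlite luminescence readout of cell ATP.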

Assay [9] concerns CASKI. The description is as above. The following applies: Gynecologic cancer cell panel viability, ATPlite luminescence, 48 h; series mostly up to 57.5 µM. The method in brief:
as §2

Assay [10] has as its system Es-2. The assay is described as above. The following applies: Gynecologic cancer cell panel viability, ATPlite luminescence, 48 h; series mostly up to 57.5 µM. Put shortly:
as §2

In assay [11] the test system is HeLa. Described as above. The following applies: Gynecologic cancer cell panel viability, ATPlite luminescence, 48 h; series mostly up to 57.5 µM. Put shortly: as §2
The test system of assay [12] is Hek293T. Described as above. The following applies: Gynecologic cancer cell panel viability, ATPlite luminescence, 48 h, control line for the selectivity index; series mostly up to 57.5 µM. The method in brief: as §2
In assay [13] the test system is JEG-3. The description is as above. The conditions noted are these: Gynecologic cancer cell panel viability, ATPlite luminescence, 48 h; series mostly up to 57.5 µM. The method in brief:
as §2

The test system of assay [14] is PA-1. The description is as above. The following applies: Gynecologic cancer cell panel viability, ATPlite luminescence, 48 h; series mostly up to 57.5 µM. The method in brief: as §2
In assay [15] the test system is OV90. The description is as above. The following applies: Gynecologic cancer cell panel viability, ATPlite luminescence, 48 h; series mostly up to 57.5 µM. Put shortly: as §2
Assay [16] concerns SKOV3. The assay is described as above. The conditions noted are these: Gynecologic cancer cell panel viability, ATPlite luminescence, 48 h; series mostly up to 57.5 µM. Put shortly:
as §2

The test system of assay [17] is CAOV3. The assay is described as above. The conditions noted are these: Gynecologic cancer cell panel viability, ATPlite luminescence, 48 h; series mostly up to 57.5 µM. The method in brief:
as §2

In assay [18] the test system is NIH3T3. The assay is described as follows: qHTS assay to identify novel small-molecules to repurpose for Merkel cell carcinoma treatment (AID 1296009). Further: nearly all actives have a fitted effect of over 60% in size. The conditions noted are these: MCC and control cell lines, CellTiter-Glo viability, 72 h; at 44.8 µM (top of the series) unless noted. The method in brief: as §1
A general note: qHTS replaces the single test concentration by a dilution series.

Structures are written as SMILES. “And” between values parts separate entries of the source, which are not always exact repeats. Equal entries are not always repeated. Records with an inconclusive call do not appear. Where a structure was tested more than once in an assay, its records may differ in their call. The source made the active and inactive calls. The call rests on the fitted dose curve; in most records, active means well fitted curve in the direction sought with a large enough effect; inconclusive means small, poorly fitted or top-dose-only effect, or another doubt; inactive means no such curve, though single readings can be large; an effect the other way counts as inactive or inconclusive.
On the % scale 0 is the no-effect control and ±100 the full control effect; potency means the concentration at half of the fitted maximal effect.

For `C[C@]12CCC(=O)C=C1CC[C@@H]1[C@@H]2[C@@H](O)C[C@@]2(C)[C@H]1CC[C@]2(O)C(=O)CO`, in assay [1], the max response is 1.04% (inactive). The Potency entry in [2], in [3], in assay [4], in [5], in assay [6] and in assay [7] was “inactive” in each case. In addition, the Potency result in assay [8], in assay [9], in [10], in assay [11], in assay [12] and in [13] was “inactive” throughout. Also, the Potency result in [14] was “inactive”.
Turning to `Cn1cnc([N+](=O)[O-])c1Sc1ncnc2nc[nH]c12`, the Potency in assay [1] is 3.82 µM (active) and 7.5 µM (active) and 5.9 µM (active); in [2], 4.28 µM (active) and 6.68 µM (active); in [4], 10.8 µM (active) and inactive; in assay [5] it was 12.1 µM (active); in [7], 1.91 µM (active); in assay [8], 8.91 µM (active) and 7.94 µM (active). Also, the Potency in [9] is 1.26 µM (active) and 3.55 µM (active); in assay [10], 3.16 µM (active) and 10 µM (active); in [11] it was 1.41 µM (active); in assay [12] it was 15.8 µM (active) and 28.2 µM (active); in [13], 3.16 µM (active); in assay [15] it was 3.98 µM (active) and 7.08 µM (active). For the same compound, the Potency in [14] is 1.12 µM (active) and 7.08 µM (active). In addition, the Potency result in [3] and in assay [16] was “inactive” in each case.
In the case of `CCCS(=O)(=O)Nc1ccc(F)c(C(=O)c2c[nH]c3ncc(Cl)cc23)c1F`, the max response in assay [1] is -18.6% (inactive). In addition, the Potency result in assay [2], in assay [4], in assay [5], in assay [7], in assay [8] and in assay [17] was “inactive” throughout. Also, the Potency entry in [9], in assay [11], in [12], in assay [13] and in assay [15] was “inactive” in each case.
As to `CC(C)(Sc1ccc(CCN(CCCCC2CCCCC2)C(=O)NC2CCCCC2)cc1)C(=O)O`, the max response in assay [1] was -1.54% (inactive) and 3.22% (inactive). Moreover, the Potency result in [2], in assay [3], in assay [6], in [8], in assay [9] and in assay [10] was “inactive” each time. Moreover, the Potency result in assay [11], in assay [12], in assay [13], in assay [15], in assay [14] and in [16] was “inactive” in each case.
As to `OCCC#Cc1nc(-c2ccc(F)cc2)c(-c2ccncc2)n1CCCc1ccccc1`, the compound was classed as inactive in assay [1] and in assay [18]. The Potency result in assay [2], in assay [4] and in [6] was “inactive” throughout.
On to `CN(C)c1ccc(Nc2nc(N)n(C(=O)c3c(F)cccc3F)n2)cc1`, for which the Potency is 10.5 µM (active) in assay [1] and 12.6 µM (active) in assay [11]. In addition, the Potency result in [3], in assay [5], in [6], in [8], in assay [9] and in assay [10] was “inactive” throughout. Further, the Potency result in assay [12], in assay [13], in assay [15], in assay [14] and in assay [16] was “inactive” each time.
For the compound `Cc1cc(Nc2nc(N[C@@H](C)c3ncc(F)cn3)ncc2Cl)n[nH]1`, the figures for the Potency in assay [1] and in assay [11] were 8.2 µM (active) and 4.47 µM (active), respectively. For the same compound, the Potency entry in assay [2], in [8], in [10], in assay [12] and in [13] was “inactive” in each case.
Turning to `CC[C@H](Nc1ncnc2nc[nH]c12)c1nc2cccc(F)c2c(=O)n1-c1ccccc1`, in assay [1], the max response is -27.5% (inactive). For the same compound, the Potency entry in assay [2], in [4] and in assay [6] was “inactive” each time. Moreover, the activity change, negative = cytotoxicity is -4.71% [at 11.6 µM] (inactive) in assay [8]; -22.6% [at 11.6 µM] (inactive) in assay [9]; -27.1% [at 11.6 µM] (inactive) in assay [10]; -8.83% [at 11.6 µM] (inactive) in assay [11]; -17.7% [at 11.6 µM] (inactive) in assay [12]; -10.7% [at 11.6 µM] (inactive) in assay [13]. Also, the activity change, negative = cytotoxicity in assay [15] was -4.59% [at 11.6 µM] (inactive); in assay [14] it was 0.976% [at 11.6 µM] (inactive).
Consider `CCOC(=O)N1CCC(=C2c3ccc(Cl)cc3CCc3cccnc32)CC1`, for which the max response in [1] is -21% (inactive) and -12% (inactive). The Potency result in assay [2], in assay [3], in assay [4], in assay [5], in assay [6] and in assay [8] was “inactive” in each case. Further, the Potency entry in assay [17], in assay [9], in [12], in [13] and in [15] was “inactive” each time.
`NNCCc1ccccc1`: the max response in assay [1] was 1.01% (inactive). For the same compound, the Potency result in assay [2], in assay [4], in assay [5], in assay [6], in assay [7] and in [8] was “inactive” throughout. Moreover, the Potency result in assay [17], in assay [9], in assay [10], in assay [11], in [12] and in assay [13] was “inactive” throughout. The Potency entry in [15], in assay [14] and in [16] was “inactive” throughout.
With `COc1cc(Nc2ncc3c(n2)-c2ccc(Cl)cc2C(c2c(F)cccc2OC)=NC3)ccc1C(=O)O`, the Potency in [1] is 7.43 µM (active); in assay [7] it was 0.148 µM (active); in assay [8] it was 28.2 µM (active) and inactive; in assay [17], 31.6 µM (active); in assay [15], 28.2 µM (active) and inactive; in [16], 25.1 µM (active) and inactive. In addition, the Potency entry in assay [3], in assay [5], in assay [6], in assay [10], in [11] and in [12] was “inactive” each time. Moreover, the Potency entry in [13] and in [14] was “inactive” each time.
For the compound `CC(C)(N)C(=O)N[C@H](COCc1ccccc1)C(=O)N1CCC2(CC1)CN(S(C)(=O)=O)c1ccccc12`, the max response in assay [1] is -13.8% (inactive). The Potency entry in assay [2], in assay [3], in assay [4], in [5], in [6] and in assay [7] was “inactive” throughout. The Potency entry in assay [8], in assay [9], in [11], in [13], in assay [15] and in assay [14] was “inactive” in each case.
With `CCOC(=O)N[C@@H]1CC[C@@H]2[C@@H](C1)C[C@H]1C(=O)O[C@H](C)[C@H]1[C@@H]2C=Cc1ccc(-c2cccc(F)c2)cn1`, the max response in [1] was -8.03% (inactive). In addition, the Potency entry in [2], in assay [4], in assay [6] and in assay [7] was “inactive” each time. The Potency in assay [5] is 20.9 µM (active).
Turning to `CC1(C)SCCN(S(=O)(=O)c2ccc(OCC#CCO)cc2)[C@@H]1C(=O)NO`, in [1], the max response was -11.8% (inactive). Besides, the Potency result in assay [2], in assay [3], in [5] and in [6] was “inactive” each time.
For `CC1(C)Cc2c(-c3ccccc3)c(-c3ccc(Cl)cc3)c(CC(=O)O)n2C1`, the max response in assay [1] is -5.92% (inactive). In addition, the Potency result in [2], in [3], in [4], in [5], in assay [6] and in assay [7] was “inactive” each time. Besides, the Potency result in assay [8], in assay [17], in assay [9], in assay [10], in assay [11] and in assay [13] was “inactive” each time. Besides, the Potency result in assay [15], in [14] and in [16] was “inactive” each time.
